This is an account of results in PubChem BioAssay AID651610 (Broad Institute, 2012).

The campaign covered roughly 360,000 compounds. About 3,900 (1.1%) were called active.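 How the source made its calls: active means mean replicate inhibition score of at least 50 and every replicate individually at or above 50; inconclusive means only one of the two criteria met; inactive means mean below 50 and not all replicates reaching 50.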 What follows is part of a selection rich in actives, with near analogues and random picks from the rest.

The assay in a line: inhibitors of HIV-1 Env-driven cell-cell fusion, primary screen, HeLa-JRFL effector, CEM21 target cells, luciferase (AID 651610).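 Further: 0% = plate neutral controls and 100% = maraviroc near 300 nM.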 To be noted: stronger effect = higher value; at 16.7 µM unless noted.
`C[C@@H]1CN([C@@H](C)CO)C(=O)Cc2cc(NS(=O)(=O)c3ccc(Cl)cc3)ccc2O[C@H]1CN(C)CC1CCCCC1`: the inhibition is 32.1% (inactive).

Take `CC(C)NC(=O)N(C)C[C@@H]1OCCCC[C@@H](C)Oc2ccc(NC(=O)c3ccccc3)cc2C(=O)N([C@@H](C)CO)C[C@H]1C`: the inhibition is -4.61% (inactive).

Take `C[C@H]1CN([C@@H](C)CO)C(=O)c2cccc(NS(=O)(=O)c3ccc(Cl)cc3)c2O[C@H]1CN(C)S(=O)(=O)c1ccc(Cl)cc1`: the inhibition was -26.5% (inactive).

`C[C@H](CO)N1C[C@H](C)[C@H](CN(C)C(=O)NC2CCCCC2)OCCCC[C@H](C)Oc2ccc(NC(=O)Nc3ccc4c(c3)OCO4)cc2C1=O`: the inhibition is 18.2% (inactive).

Turning to `C[C@@H]1CN([C@H](C)CO)C(=O)c2c(c3ccccc3n2C)-c2ccccc2CO[C@H]1CN(C)S(=O)(=O)c1ccccc1F`, the inhibition was 6.3% (inactive).

Turning to `CO[C@H]1CN(C)C(=O)c2cc(NC(=O)NC(C)C)ccc2OC[C@@H](C)NC[C@@H]1C`, the inhibition is -14% (inactive).

For the molecule `CN(C(=O)CC(NC(=O)c1ccccc1)(c1ccccc1)c1ccccc1)c1ccccc1`, the inhibition is 68.6% [at 12.3 µM] (active).

With `COc1ccc(NC(=O)Nc2ccc3c(c2)C(=O)N([C@H](C)CO)C[C@H](C)[C@H](CN(C)S(=O)(=O)c2ccc(OC)cc2)O3)cc1`, the inhibition is 59.4% (active).

For the molecule `C[C@H](CO)N1C[C@H](C)[C@@H](CN(C)Cc2ccc(C(=O)Nc3ccccc3N)cc2)Oc2c(NC(=O)c3ccc(-c4nccs4)cc3)cccc2C1=O`, the inhibition was -33.5% (inactive).

For the molecule `O=C(COc1ccccc1[N+](=O)[O-])N/N=C/c1ccc[nH]1`, the inhibition was -18.2% [at 12.3 µM] (inactive).

In the case of `CO[C@H]1CN(C)C(=O)c2cc(NC(=O)C3CCCC3)ccc2OC[C@@H](C)N(C(=O)CC2CC2)C[C@@H]1C`, the inhibition was -11.3% (inactive).

Consider `COc1ccc(S(=O)(=O)N(C)C[C@@H]2Oc3ccc(NC(=O)Nc4c(C)noc4C)cc3C(=O)N([C@H](C)CO)C[C@@H]2C)cc1`, for which the inhibition is -131% [at 12.3 µM] (inactive).

As to `CN(c1ccc2nc3ccccc3c(=O)n2n1)C1CCCCC1`, the inhibition was 68.2% [at 12.3 µM] (active).

In the case of `C[C@H]1CCCCO[C@H](CN(C)C(=O)NC2CCCCC2)[C@@H](C)CN([C@@H](C)CO)C(=O)c2cc(NC(=O)Nc3ccc4c(c3)OCO4)ccc2O1`, the inhibition was 62.7% (active).

Take `CCOC(=O)[C@]12CCC=C1N(Cc1ccco1)C(=O)[C@H](CC(=O)NCc1cccc(C(F)(F)F)c1)C2`: the inhibition was 18.4% [at 12.3 µM] (inactive).

Turning to `C[C@@H]1CN([C@@H](C)CO)S(=O)(=O)c2ccc(C#CC3(O)CCCC3)cc2O[C@H]1CN(C)C(=O)c1ccncc1`, the inhibition is -22.7% (inactive).

Turning to `COC(=O)C1(C(=O)OC)C[C@H](c2ccccc2)N(Cc2ccccc2OC)[C@@H]1c1ccccc1`, the inhibition was 84.1% [at 12.3 µM] (active).

`C[C@@H]1CCCCO[C@@H](CN(C)Cc2ccncc2)[C@H](C)CN([C@H](C)CO)C(=O)c2cc(NC(=O)NC3CCCCC3)ccc2O1`: the inhibition was 10.4% (inactive).

For `CCc1ccc(CN(C)C(=O)CCc2nnc(-c3ccc(-c4ccccc4)cc3)o2)nc1`, the inhibition was 55.8% [at 12.3 µM] (active).

As to `CO[C@H]1CN(C)C(=O)c2ccc(NC(C)=O)cc2OC[C@@H](C)N(C(=O)c2ccccn2)C[C@@H]1C`, the inhibition is 4.28% (inactive).

Regarding `CN1CCN(S(=O)(=O)c2cccc(C(=O)N3CCc4ccccc43)c2)CC1`, the inhibition is -15.7% [at 12.3 µM] (inactive).

Consider `C[C@@H]1CN([C@@H](C)CO)S(=O)(=O)c2ccc(C#C[C@@H](C)O)cc2O[C@@H]1CN(C)CC1CC1`, for which the inhibition was -13.5% (inactive).

Consider `COCC#Cc1ccc2c(c1)O[C@H](CN(C)C(=O)C1CCOCC1)[C@@H](C)CN([C@@H](C)CO)S2(=O)=O`, for which the inhibition was -8.26% (inactive).

In the case of `CCC(=O)N[C@H]1C=C[C@@H](CC(=O)NCC2CCCCC2)O[C@H]1CO`, the inhibition was 4.15% (inactive).

For `C[C@H](CO)N1C[C@H](C)[C@H](CN(C)S(=O)(=O)c2cccs2)Oc2ccc(NS(=O)(=O)c3ccccc3)cc2C1=O`, the inhibition is 37% (inactive).

On to `Cc1ccc(-c2noc(CSc3nnc(-c4ccncc4)n3-c3ccc(F)cc3)n2)cc1`, for which the inhibition is 62.8% [at 12.3 µM] (active).

For the molecule `COc1ccc(C(CNC(=O)COc2ccc([N+](=O)[O-])cc2)N2CCCCC2)cc1` (centres undefined), the inhibition is 1.73% [at 12.3 µM] (inactive).

In the case of `Cc1noc(C)c1NC(=O)N(C)C[C@@H]1OCCCC[C@H](C)Oc2ccc(NC(=O)c3ccccc3)cc2C(=O)N([C@@H](C)CO)C[C@@H]1C`, the inhibition is 18.4% (inactive).

Regarding `COC(=O)COc1cccc2c(=O)n(CC(=O)NCc3ccccc3)ccc12`, the inhibition was -188% [at 12.3 µM] (inactive).

Take `C[C@@H]1CN([C@@H](C)CO)S(=O)(=O)c2ccc(-c3cccnc3)cc2O[C@H]1CN(C)CC1CCOCC1`: the inhibition was -3.87% (inactive).

As for `CC(C)NC(=O)N(C)C[C@@H]1Oc2ncc(C#Cc3ccncc3)cc2C(=O)N([C@@H](C)CO)C[C@@H]1C`, the inhibition was -8.31% (inactive).

Regarding `CCOC(=O)C1=C(CN2CCc3ccccc32)NC(=O)NC1c1cc(C)ccc1C` (centres undefined), the inhibition was -13.6% [at 12.3 µM] (inactive).

Take `COc1ccc(C(N)c2csc(NC(=O)Nc3cccc(C(F)(F)F)c3)n2)cc1` (centres undefined): the inhibition was 18.1% [at 12.3 µM] (inactive).

As for `C[C@@H]1CN([C@@H](C)CO)C(=O)Cc2cc(NS(=O)(=O)c3cccs3)ccc2O[C@@H]1CN(C)C(=O)Nc1ccc(C(F)(F)F)cc1`, the inhibition is 0.927% (inactive).

For the molecule `COc1cccc(NC(=O)N[C@@H]2CC[C@H](CC(=O)Nc3ccccc3)O[C@@H]2CO)c1`, the inhibition was -24.4% (inactive).

`CC(C)(C)N1C(=O)[C@H]2[C@@H](c3ccc(Br)cc3)N3C(=O)N(c4cccc(Cl)c4)C(=O)[C@@]3(C)[C@H]2C1=O`: the inhibition was 72.7% [at 12.3 µM] (active).

On to `C[C@@H]1CN([C@@H](C)CO)C(=O)c2cc(C#CC3CCCCC3)cnc2O[C@H]1CN(C)C(=O)Cc1ccccn1`, for which the inhibition was -1.78% (inactive).

For `Cc1ccc(Cc2c(-c3ccc(Cl)cc3)nc3c4ccccc4ccn23)cc1`, the inhibition was 0.563% [at 12.3 µM] (inactive).

As for `C[C@@H]1CCCCO[C@@H](CN(C)CC2CC2)[C@H](C)CN([C@H](C)CO)C(=O)c2cc(NC(=O)C3CCCCC3)ccc2O1`, the inhibition was -2.41% (inactive).

As for `CC1CCCCN1S(=O)(=O)c1ccc(C(=O)Nc2nnc(-c3cccs3)o2)cc1` (centres undefined), the inhibition was 80.2% [at 12.3 µM] (active).

On to `C[C@@H]1CN([C@H](C)CO)C(=O)Cc2cc(NC(=O)Cn3cnnn3)ccc2O[C@H]1CN(C)Cc1ccc(C(F)(F)F)cc1`, for which the inhibition is 3.54% (inactive).

Regarding `C[C@@H]1CN([C@@H](C)CO)C(=O)c2cc(NC(=O)Nc3ccc4c(c3)OCO4)ccc2O[C@@H]1CN(C)C(=O)Nc1ccc2c(c1)OCO2`, the inhibition was 16% (inactive).

In the case of `COc1ccc2c3c([nH]c2c1)[C@H](CO)N(C(=O)Nc1ccc(F)cc1)CC31CN(S(=O)(=O)c2cccc(F)c2)C1`, the inhibition was -38.9% (inactive).

`C[C@@H]1CN([C@H](C)CO)S(=O)(=O)c2ccc(C#C[C@@H](C)O)cc2O[C@H]1CN(C)C(=O)C1CCCCC1`: the inhibition is -6.31% (inactive).

For the molecule `CNC(=O)C1CN(C(=O)c2cccc(S(=O)(=O)N3CCc4ccccc43)c2)c2ccccc2O1` (centres undefined), the inhibition was 60.2% [at 12.3 µM] (active).

With `O=C(Nc1cccn(Cc2ccccc2Cl)c1=O)NC1CCCCC1`, the inhibition is -4.39% [at 12.3 µM] (inactive).

`CCOC(=O)N1CCN(C(c2ccnc3ccccc23)c2nnnn2-c2c(C)cccc2C)CC1` (centres undefined): the inhibition was 14.5% [at 12.3 µM] (inactive).

As to `C[C@H]1CN([C@@H](C)CO)C(=O)Cc2cc(NC(=O)Nc3ccc(F)cc3)ccc2O[C@H]1CN(C)S(=O)(=O)c1ccccc1`, the inhibition was 54% (inactive).

In the case of `CCC(=O)N(C)C[C@H]1Oc2ncc(-c3ccccc3OC)cc2C(=O)N([C@H](C)CO)C[C@H]1C`, the inhibition is -7.79% (inactive).

Regarding `CC(C)NC(=O)Nc1ccc2c(c1)CC(=O)N([C@H](C)CO)C[C@@H](C)[C@H](CN(C)S(=O)(=O)c1ccccc1)O2`, the inhibition is 2.93% (inactive).

On to `COc1ccc(CCN2C(=O)N(c3ccc(OC)cc3)C(=O)C2CC(=O)Nc2ccc(OC)cc2)cc1` (centres undefined), for which the inhibition is 9.15% [at 12.3 µM] (inactive).

As to `CC12C(=O)N(c3ccccc3)C(=O)C1C(c1ccccc1)N1CCCN12` (centres undefined), the inhibition is 6.12% [at 12.3 µM] (inactive).

In the case of `COCC(=O)N(C)C[C@H]1Oc2ncc(-c3ccc(C)cc3)cc2C(=O)N([C@@H](C)CO)C[C@@H]1C`, the inhibition is -0.608% (inactive).

As for `COc1cccc(-c2nc(CS(=O)(=O)CC(=O)NCCc3ccc(OC)c(OC)c3)c(C)o2)c1`, the inhibition was 28.2% [at 12.3 µM] (inactive).

In the case of `C[C@@H]1CN([C@H](C)CO)C(=O)c2cc(NC(=O)Nc3ccc(C(F)(F)F)cc3)ccc2O[C@@H](C)CCCCO[C@@H]1CN(C)Cc1ccc(C(F)(F)F)cc1`, the inhibition was 32% (inactive).

With `CN(C)CC(=O)Nc1ccc2c(c1)[C@H]1C[C@H](CC(=O)NCc3ccccc3)O[C@@H](CO)[C@H]1O2`, the inhibition was -29.2% (inactive).

With `C[C@@H]1CCCCO[C@H](CN(C)Cc2ccc(Cl)c(Cl)c2)[C@H](C)CN([C@@H](C)CO)C(=O)c2cc(NC(=O)CCC(F)(F)F)ccc2O1`, the inhibition is -44.8% (inactive).

As to `CC1(C(=O)NCc2ccc3c(c2)OCO3)CCN1C(=O)Cc1cccc2ccccc12` (centres undefined), the inhibition was -2.06% [at 12.3 µM] (inactive).

For `C[C@@H]1CN([C@H](C)CO)C(=O)c2cccc(NS(=O)(=O)c3ccc(Cl)cc3)c2O[C@@H]1CN(C)Cc1ccc(Cl)c(Cl)c1`, the inhibition was 74.9% (active).

Consider `C[C@@]12C(=O)N(c3cccc(Br)c3)C(=O)N1[C@H](c1ccc(Cl)cc1)[C@@H]1C(=O)N(C3CCCCC3)C(=O)[C@@H]12`, for which the inhibition is -9.25% [at 12.3 µM] (inactive).

Consider `CCCOc1ccc(N2C(=O)CC(N(CCc3ccc(S(N)(=O)=O)cc3)C(C)=O)C2=O)cc1` (centres undefined), for which the inhibition is 19.9% [at 12.3 µM] (inactive).

On to `COc1ccc(S(=O)(=O)N(C)C[C@@H]2OCCCC[C@H](C)Oc3ccc(NC(=O)NC4CCCCC4)cc3C(=O)N([C@H](C)CO)C[C@H]2C)cc1`, for which the inhibition is 20.2% (inactive).

For `C[C@@H]1CN([C@@H](C)CO)C(=O)Cc2cc(NC(=O)C3CCCCC3)ccc2O[C@@H]1CN(C)Cc1ccncc1`, the inhibition is 6.59% (inactive).

As for `C=CCn1c(C)cc(C2=NNC(=NCC)SC2)c1C`, the inhibition is 68.8% [at 12.3 µM] (active).

The term inhibition denotes the relative decrease from the control value, in per cent.
